# Assay results taken from the supplement of paper PMC9254222.
# The full ranking holds about 1,100 compounds; the median of “Wnt reporter firefly/Renilla luciferase ratio relative to plate median” is about 1.1, and the highest 2% start at about 1.6. For the sample, the highest values were picked, then their nearest neighbours and some compounds at random.
# Test system: HEK293T (UBE3A T485A transfected, BAR Wnt reporter)
# Assay: Wnt reporter firefly/Renilla luciferase ratio relative to plate median (fold (linear ratio)); higher = more Wnt/beta-catenin reporter activation
# Settings: 24 h
# Method in brief: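 HEK293T cells were seeded at 4500 cells/well in white 384-well plates and grown in DMEM with 10% FBS at 37°C and 5% CO2. The cells were transfected using Fugene 6 with a BAR firefly luciferase Wnt reporter, TK-Renilla and an expression plasmid, and four hours later robots added the chemicals at 0.01–100 uM for 24 h before a Dual-Glo luciferase readout. Wnt activity was taken as the firefly/Renilla ratio and cell health as raw Renilla, each median-centred per plate. Values are averages of four biological replicates.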
SMILES,Wnt reporter firefly/Renilla luciferase ratio (concentration: 0.1 uM),Wnt reporter firefly/Renilla luciferase ratio (concentration: 1 uM),Wnt reporter firefly/Renilla luciferase ratio (concentration: 10 uM),Wnt reporter firefly/Renilla luciferase ratio (concentration: 100 uM),Wnt reporter firefly/Renilla luciferase ratio (concentration: 0.01 uM)
"O=C(O)c1cccc(C(=O)O)c1 [1,3-Benzenedicarboxylic acid]",1.21,1.28,1.24,1.02,
OC(Cn1cncn1)(Cn1cncn1)c1ccc(F)cc1F [Fluconazole],1.15,0.884,1.33,1.25,
CN1C(=O)CC[C@H]1c1cccnc1 [Cotinine],0.928,0.981,1.03,1.13,
CC(=O)Oc1ccccc1C(=O)O [Aspirin],1.2,1.04,1.15,0.812,
Nc1ccc(C(=O)O)cc1 [4-Aminobenzoic acid],1.22,1.07,0.948,1.2,
O=C(NS(=O)(=O)/C=C/c1cccs1)c1ccc(F)cc1Br,1.13,1.12,0.456,0.251,
COc1ccc2sc(C(=O)Nc3nnn[n-]3)c(OC(C)C)c2c1.[Na+],1.08,1.08,1.35,,
O=C(O)C1(C(=O)Nc2ccc(Cl)cc2Cl)CC1 [Cyclanilide],1.6,1.16,1.53,0.874,1.46
CCCCC(CC)COC(=O)CC(C(=O)OCC(CC)CCCC)S(=O)(=O)[O-].[Na+] (centres undefined) [Docusate sodium],0.824,1.14,0.946,0.789,
C#CCOC(=O)[C@@H](C)Oc1ccc(Oc2ncc(Cl)cc2F)cc1 [Clodinafop-propargyl],1.37,1.14,1.25,0.479,1.28
CCCCCOC(C)=O [Pentyl acetate],1.22,0.968,1.4,1.61,
CC/C(=C(\c1ccccc1)c1ccc(OCCN(C)C)cc1)c1ccccc1.O=C(O)CC(O)(CC(=O)O)C(=O)O [Tamoxifen citrate],0.922,0.964,0.891,1.01,
Cc1cn([C@H]2C=C[C@@H](CO)O2)c(=O)[nH]c1=O [Stavudine],1.03,1.04,0.931,1.62,
CC(=O)OCCC(C)C [3-Methylbutyl acetate],1.41,0.938,1.03,1.09,
CCCCCCC(=O)OCC [Ethyl heptanoate],1.14,1.05,1.47,1.14,
Cc1ccccc1Cl [2-Chlorotoluene],0.964,0.931,1.37,1.44,
CC(C)(O)c1ccc(CNC(=O)c2cccnc2Oc2ccc(F)cc2)cc1,0.96,1.05,1.22,0.695,
